Experimental data as given in PubChem BioAssay.

System: XIP peptide (Xip251-270) binding
Experiment: XIP fragment 251-270 binding compounds – biochemical, small-molecule microarray, fluorescence 635/667 nm, 0.1 µg/mL protein, primary screen (AID 1182)
Settings: fluorescent protein binding, 635 nm, higher = more signal, called active from +8 up or from −8 down

Composite z-score, inactive:
[N-]=[N+]=Nc1ccccc1[C@@H]1OC(c2ccc(OCCCO)cc2)=N[C@]1(CCS(=O)(=O)c1ccccc1)C(=O)NCCN1CCOCC1 0.691
COCCCNC(=O)[C@@H]1c2ccccc2C(=O)N(Cc2ccccc2C(F)(F)F)[C@H]1c1ccc(CO)cc1 0.348
NC(=O)N1C(=O)C2C(C1=O)C1C=C(CCCO)C2C(c2cccs2)N1Cc1cc2c(cc1Br)OCO2 (stereo not given) 0.0706
CCOC(=O)C[C@H]1[C@H](OC(=O)c2ccccc2-c2ccccc2)[C@@H](NC(=O)CC(C)C)c2cc(OCCCO)ccc2N1C(=O)c1ccc2ccccc2n1 2.34
CN1C(=O)C2C=CC(C(O)C3CCCCC3)N(N3CCCCC3)C2C1=O (stereo not given) 0.269
CO[C@H]1O[C@H](CO)[C@@H](OC(=O)Nc2ccc(C(F)(F)F)cc2)[C@H](OC(=O)Nc2ccc3c(c2)OCO3)[C@H]1OC(=O)Nc1ccc2c(c1)OCO2 1.22
NCCCCCCNC(=O)[C@@H]1C[C@@H]2C(=O)N3CCC[C@H]3C(=O)N2[C@@H]1c1ccc(O)cc1 -0.386
COC(=O)C(CC#Cc1ccc2c(c1)[C@]1(C(=O)N2)[C@H](C(=O)O)[C@H]2C(=O)O[C@H](c3ccccc3)[C@H](c3ccccc3)N2[C@@H]1c1ccccc1OCCO)C(=O)OC 0.341
CCOC(=O)[C@H]1C/C=C/C[C@H](C(=O)OCC)C(=O)O[C@H]2[C@@H](OC)O[C@H](CO)[C@@H](OC(=O)CCc3ccccc3)[C@@H]2OC1=O -0.0432
C[C@]12C(=O)N(CCCCCCO)[C@@H]3C(=O)N(c4ccc(Cl)cc4)CC=CC31O[C@@H]1/C=C\CCCOC(=O)C12 (stereo not given in full) -0.295
